This is an account of results in PubChem BioAssay (NCATS).

Test [1] relates to HIV-1 nucleocapsid protein NCp7 (binding to TG oligonucleotide). In words: HIV Nucleocapsid (AID 346; call rule not given here;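 note: potency is the fitted concentration of half-maximal effect; potency is for inhibitors that block NC binding and lower polarization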). The following applies: HIV-1 NC / fluorescein-TGTGTGTG probe, fluorescence polarization. The method in brief: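 Fluorescence polarization binding of 100 nM HIV-1 NC to 10 nM fluorescein-labelled TG4xF oligonucleotide. Buffer was Hepes pH 7.5 with 250mM NaCl, 1uM ZnCl2, TCEP and 2-mercaptoethanol. Compounds were incubated 1 hr at room temperature before the read.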

The target of test [2] is Lysosomal acid glucosylceramidase (Homo sapiens) (UniProt P04062). The test can be described thus: Glucocerebrosidase-p2 (AID 348; in the data active = potency below about 10 µM; note: potency is the fitted concentration of half-maximal effect). Conditions: purified GBA, blue fluorogenic substrate, 40 min. The method in brief:
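Compounds titrated from 0.6 nM upwards against 0.2 nM enzyme in pH 5.9 citric acid/KH2PO4, taurocholate, tween-20; blue fluorogenic substrate 80 uM, 40 min room temperature, stopped and read Ex 365/Em 440 for AC50.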

Test [3] in a line: AP1 Signaling Pathway (AID 357). Note: % is set by controls: 0 for no effect and ±100 for the full control effect. The method in brief: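 AP-1-bla ME-180 cells with beta-lactamase reporter under AP-1 response element, stimulated with EC50 EGF; compounds titrated, 5 hours at 37 degrees Celsius. CCF4 read at 460/530 nm ratio; positive and negative modulators judged by AC50.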
The target in test [4] is Cytochrome P450 1A2 (Homo sapiens) (UniProt P05177). The test can be described thus: p450-cyp1a2 (AID 410; calls by dose curve;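 note: -100% = full effect of reference inhibitor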). The method in brief:
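20nM CYP1A2 with 100uM Luciferin-ME (at Km) in 100mM KPO4; compound preincubated 10 min, NADPH regeneration added, 60 min at room temperature. Luciferin quantified by luminescence after detection reagent; normalized to 57 uM furafylline.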

The nature of test [5]: NFAT Signaling Pathway (AID 444).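 Note: carbachol stimulus at about its EC50 of 1 µM final; % is set by controls: 0 for no effect and ±100 for the full control effect.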 The following applies: Jurkat NFAT-bla M1, carbachol, beta-lactamase ratio, 5 h; at 7.69 µM (top of the series). The method in brief: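 Jurkat cells carrying an NFAT-driven β-lactamase reporter and co-transfected muscarinic M1 receptor were treated with compound plus carbachol (1 uM final, an EC50 level) for 5 h at 37 °C. CCF4 loading followed for 1 h at RT; 460/530 nm ratio gave %activity.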

A short description of test [6]: Stat Signaling Pathway (AID 446).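 Note: ME-180 cervical cancer cells given 40 pM IL-6 alongside compound; SIE-controlled beta-lactamase reporter measured as 460/530 nm FRET emission ratio; % is set by controls: 0 for no effect and ±100 for the full control effect.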 The method in brief: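 IL-6/STAT signaling read in ME-180 cells via an SIE beta-lactamase reporter. Stimulus was 40 pM IL-6 (its AC50) for 5 hrs, so both activation and inhibition register.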
For test [7], the target named is Glucocorticoid receptor (Homo sapiens) (UniProt P04150). The test can be described thus: GR-EFC Redistribution (AID 451; calls by dose curve; note: potency is the fitted concentration of half-maximal effect). Conditions: CHO-K1 GR-EFC translocation, beta-gal luminescence, 2 h. The method in brief:
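CHO-K1 cells stably expressing nuclear-localized β-gal enzyme acceptor and GR fused C-terminally to the enzyme donor fragment; ligand-driven nuclear translocation restores β-gal by complementation. Compounds titrated up to 46 uM final, 2 h at 37 °C; luminescence read.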

Test [8] addresses Mitogen-activated protein kinase 10 (Mus musculus) (UniProt Q61831). In words: JNK3 AlphaScreen Assay (AID 530).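 Note: kinase came from lysate of stimulated human HepG2 cells; signal reports phosphorylation of biotinylated GST-cJun 1-79 at Ser73 with 10 µM ATP; % is set by controls: 0 for no effect and ±100 for the full control effect.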 The method in brief:
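Inhibitors reduce antibody binding to phosphorylated biotin-cJun, lowering AlphaScreen luminescence. Lysates from HepG2 cells pre-activated by IL-1beta plus TNF-alpha supplied JNK3; compounds were titrated.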

The target of test [9] is Cytochrome P450 3A4 (Homo sapiens) (UniProt P08684). The test can be described thus: qHTS Assay for Activators of Cytochrome P450 3A4 (AID 885; active = well fitted curve in the direction sought with a large enough effect; an effect the other way counts as inactive or inconclusive; note: nearly all actives have a fitted effect of over 65% in size). The method in brief: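 Quantitative HTS format: compounds preincubated with 20nM human CYP3A4 and Luciferin-PPXE substrate at KM, reaction started by NADPH regeneration, stopped after 60 min, luciferase luminescence read 20 min later.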

Test [10] is described as follows: qHTS Assay for Lipid Storage Modulators (AID 1519; calls by dose curve). The following applies: Drosophila S3 cells, BODIPY lipid droplet/cell ratio, laser cytometry, cells loaded with oleic acid; for activity change, negative = inhibition: at 57.5 µM (top of the series). The method in brief: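 Cells seeded at 5,000 per well were treated with compounds over a concentration series and loaded with oleic acid (400 uM, as added). Lipid droplet fluorescence (488 nm excitation, 500-530 nm channel) was read by laser-scanning cytometry and normalized to 20 uM Triacsin C.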

Test [11] in a line: Counterscreen qHTS for small molecule stabilizers of the endoplasmic reticulum resident proteome: GLuc-NoTag assay (AID 1508627; active = well fitted curve in the direction sought with a large enough effect; an effect the other way counts as inactive or inconclusive;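 note: SH-SY5Y cells given compound then 100 nM thapsigargin to empty ER calcium; 0% = thapsigargin alone and -100% = DMSO vehicle control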). The method in brief: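 SH-SY5Y cells stably expressing constitutively secreted GLuc (no SERCaMP tag) were pre-incubated 5 h, treated with compound for 19 h, then 100 nM thapsigargin for 4 h at 37C; medium GLuc read by coelenterazine luminescence.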

Test [12] can be described thus: Cell Viability qHTS for small molecule stabilizers of the endoplasmic reticulum resident proteome (AID 1508629; active = well fitted curve in the direction sought with a large enough effect; an effect the other way counts as inactive or inconclusive). The following applies: cell viability counter-screen, 100 nM thapsigargin for final 4 h.
The target in test [13] is 3',5'-cyclic-AMP phosphodiesterase 4B (Homo sapiens) (UniProt Q07343). The test can be described thus: qHTS Assay for Inhibitors of PDE-IV (AID 607; active = well fitted activation curve with a large enough effect in the main read-out, with a control signal flat, not every such curve was filed as active; note: % of control where 0% means no effect). The method in brief: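 Live HEK293 cells with a modified cyclic nucleotide-gated (CNG) channel report intracellular cAMP via membrane-potential dye fluorescence (ex 535/em 590 nm). Endogenous PDE-IV was targeted. Compounds were tested at up to 22.9 uM final; RO 20-1724 100 uM served as control.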

Test [14] deals with Cytochrome P450 2D6 (Homo sapiens) (UniProt P10635). The test can be described thus: qHTS Assay for Inhibitors and Substrates of Cytochrome P450 2D6 (AID 891; active = well fitted curve in the direction sought with a large enough effect; an effect the other way counts as inactive or inconclusive; note: potency is the fitted concentration of half-maximal effect; nearly all actives have a fitted effect of over 60% in size). The method in brief: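 Human CYP2D6 (5 nM) with 30 uM Luciferin-ME EGE (at Km) in 100 mM KPO4, compound preincubated 10 min, then NADPH regeneration system for 60 min at room temperature. Luciferin read by luminescence; normalized to 1.43 uM quinidine.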

The mark [15] stands for this setting: measured here: cell count channel max response.
Setting [16] is: measured here: lipid channel max response.

Results filed as inconclusive are left out. Active and inactive are the calls of the source. Unless noted, calls come from the whole dose curve; as a rule, active = well fitted curve in either direction with a large enough effect (not every such curve was filed as active); inconclusive = small, poorly fitted or top-dose-only effect, or another doubt; inactive = flat fitted curve, though single readings scatter. Bounds are passed on as bounds.

Chain of Lysosomal acid glucosylceramidase (Homo sapiens) (P04062 whole entry, looked up): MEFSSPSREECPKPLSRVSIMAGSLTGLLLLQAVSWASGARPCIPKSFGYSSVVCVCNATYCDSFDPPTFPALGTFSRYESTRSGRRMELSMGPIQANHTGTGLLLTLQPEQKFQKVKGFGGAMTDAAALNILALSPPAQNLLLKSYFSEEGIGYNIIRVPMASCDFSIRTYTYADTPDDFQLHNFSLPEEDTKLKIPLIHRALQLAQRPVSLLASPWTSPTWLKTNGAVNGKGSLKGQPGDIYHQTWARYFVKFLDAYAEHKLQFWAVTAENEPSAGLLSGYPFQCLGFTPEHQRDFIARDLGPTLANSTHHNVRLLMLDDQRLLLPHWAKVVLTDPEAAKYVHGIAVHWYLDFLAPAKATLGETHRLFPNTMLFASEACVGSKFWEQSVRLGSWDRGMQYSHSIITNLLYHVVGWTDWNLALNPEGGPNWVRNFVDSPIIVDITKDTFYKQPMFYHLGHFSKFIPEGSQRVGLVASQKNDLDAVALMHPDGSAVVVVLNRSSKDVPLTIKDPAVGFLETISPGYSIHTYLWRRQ
Chain of Cytochrome P450 3A4 (Homo sapiens) (P08684 whole entry, looked up): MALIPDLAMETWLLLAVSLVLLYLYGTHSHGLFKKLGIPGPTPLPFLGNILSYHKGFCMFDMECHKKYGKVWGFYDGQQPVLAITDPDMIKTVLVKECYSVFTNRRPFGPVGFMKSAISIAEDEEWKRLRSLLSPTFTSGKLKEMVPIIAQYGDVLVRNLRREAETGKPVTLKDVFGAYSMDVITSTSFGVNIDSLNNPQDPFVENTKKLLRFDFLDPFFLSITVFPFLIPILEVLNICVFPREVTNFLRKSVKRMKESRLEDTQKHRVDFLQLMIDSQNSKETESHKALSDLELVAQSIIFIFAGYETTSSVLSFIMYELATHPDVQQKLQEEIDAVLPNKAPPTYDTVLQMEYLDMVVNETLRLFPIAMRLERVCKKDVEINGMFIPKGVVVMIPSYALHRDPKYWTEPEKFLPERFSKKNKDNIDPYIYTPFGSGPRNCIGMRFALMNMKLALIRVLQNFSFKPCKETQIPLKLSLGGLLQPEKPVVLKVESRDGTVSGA
Chain of Glucocorticoid receptor (Homo sapiens) (P04150 whole entry, looked up, the tested form may be a part): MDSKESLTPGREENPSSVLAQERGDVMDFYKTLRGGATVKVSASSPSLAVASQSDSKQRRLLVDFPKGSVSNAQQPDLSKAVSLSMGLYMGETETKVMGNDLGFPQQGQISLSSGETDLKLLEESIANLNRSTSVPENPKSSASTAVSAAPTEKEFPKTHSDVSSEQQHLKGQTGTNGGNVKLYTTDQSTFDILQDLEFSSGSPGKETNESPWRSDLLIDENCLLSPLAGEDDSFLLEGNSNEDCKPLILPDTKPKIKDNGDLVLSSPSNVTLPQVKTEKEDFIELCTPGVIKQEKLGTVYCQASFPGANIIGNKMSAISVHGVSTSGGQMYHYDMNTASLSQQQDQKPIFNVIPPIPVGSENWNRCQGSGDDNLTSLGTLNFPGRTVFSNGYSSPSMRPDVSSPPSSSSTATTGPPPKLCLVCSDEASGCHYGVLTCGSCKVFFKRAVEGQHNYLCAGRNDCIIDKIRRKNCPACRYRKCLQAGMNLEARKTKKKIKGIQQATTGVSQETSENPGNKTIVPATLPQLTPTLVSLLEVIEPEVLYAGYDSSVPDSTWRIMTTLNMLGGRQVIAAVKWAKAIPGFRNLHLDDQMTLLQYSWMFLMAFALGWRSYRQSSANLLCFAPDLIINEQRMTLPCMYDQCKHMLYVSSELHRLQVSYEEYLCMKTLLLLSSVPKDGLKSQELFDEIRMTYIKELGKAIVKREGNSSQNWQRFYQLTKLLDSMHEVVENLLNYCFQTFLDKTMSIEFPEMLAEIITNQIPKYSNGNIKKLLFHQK
Chain of Cytochrome P450 1A2 (Homo sapiens) (P05177 whole entry, looked up): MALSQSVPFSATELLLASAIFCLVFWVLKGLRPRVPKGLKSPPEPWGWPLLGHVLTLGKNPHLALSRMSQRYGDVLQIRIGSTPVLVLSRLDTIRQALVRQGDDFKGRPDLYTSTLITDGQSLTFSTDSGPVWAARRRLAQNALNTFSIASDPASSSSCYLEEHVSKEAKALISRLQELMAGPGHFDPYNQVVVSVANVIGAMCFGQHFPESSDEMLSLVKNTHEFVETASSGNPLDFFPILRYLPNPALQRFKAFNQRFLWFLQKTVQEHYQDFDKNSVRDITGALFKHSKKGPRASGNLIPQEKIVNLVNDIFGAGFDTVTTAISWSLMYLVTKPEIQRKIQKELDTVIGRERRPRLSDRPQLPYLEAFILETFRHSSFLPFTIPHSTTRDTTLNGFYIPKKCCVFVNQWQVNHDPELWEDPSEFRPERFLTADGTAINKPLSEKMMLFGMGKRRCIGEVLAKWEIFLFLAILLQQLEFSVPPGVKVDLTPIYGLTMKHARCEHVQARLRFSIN
Chain of Cytochrome P450 2D6 (Homo sapiens) (P10635 whole entry, looked up): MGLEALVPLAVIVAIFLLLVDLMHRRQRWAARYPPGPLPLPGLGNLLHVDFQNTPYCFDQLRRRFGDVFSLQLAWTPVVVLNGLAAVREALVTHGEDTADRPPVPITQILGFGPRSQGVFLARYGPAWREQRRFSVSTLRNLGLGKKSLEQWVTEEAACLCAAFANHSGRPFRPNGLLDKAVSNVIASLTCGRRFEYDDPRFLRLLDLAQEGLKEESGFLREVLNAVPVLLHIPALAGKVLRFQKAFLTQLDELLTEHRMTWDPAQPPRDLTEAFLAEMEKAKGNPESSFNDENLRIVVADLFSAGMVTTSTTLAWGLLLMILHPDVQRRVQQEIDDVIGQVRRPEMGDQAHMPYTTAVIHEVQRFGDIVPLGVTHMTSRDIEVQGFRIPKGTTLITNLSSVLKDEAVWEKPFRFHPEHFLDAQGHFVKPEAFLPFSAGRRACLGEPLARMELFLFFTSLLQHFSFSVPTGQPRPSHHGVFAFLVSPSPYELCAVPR
Chain of 3',5'-cyclic-AMP phosphodiesterase 4B (Homo sapiens) (Q07343 whole entry, looked up): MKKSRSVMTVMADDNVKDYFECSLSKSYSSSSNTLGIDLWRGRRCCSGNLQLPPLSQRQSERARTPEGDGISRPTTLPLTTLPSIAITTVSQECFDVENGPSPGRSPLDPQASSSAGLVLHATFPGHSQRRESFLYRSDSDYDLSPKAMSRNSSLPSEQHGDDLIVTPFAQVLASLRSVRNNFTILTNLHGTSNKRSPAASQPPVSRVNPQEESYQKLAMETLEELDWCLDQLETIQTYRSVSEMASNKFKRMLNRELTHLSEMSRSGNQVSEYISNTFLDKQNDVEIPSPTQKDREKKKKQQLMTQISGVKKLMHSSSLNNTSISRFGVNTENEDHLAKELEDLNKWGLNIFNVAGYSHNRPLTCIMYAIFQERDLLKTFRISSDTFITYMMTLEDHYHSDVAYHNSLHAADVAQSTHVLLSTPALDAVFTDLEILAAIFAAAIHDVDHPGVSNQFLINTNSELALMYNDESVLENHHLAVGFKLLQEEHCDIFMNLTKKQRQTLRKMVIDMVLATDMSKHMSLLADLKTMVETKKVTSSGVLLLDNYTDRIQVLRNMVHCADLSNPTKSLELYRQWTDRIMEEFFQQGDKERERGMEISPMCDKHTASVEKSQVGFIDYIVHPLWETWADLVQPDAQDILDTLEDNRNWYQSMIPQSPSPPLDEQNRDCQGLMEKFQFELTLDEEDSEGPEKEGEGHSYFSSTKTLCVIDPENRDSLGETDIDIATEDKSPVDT

For `c1cc(CN2CCCC3(CCNCC3)C2)ccn1`, the Potency is > 20 µM (inactive) in test [1], > 11.4 µM (inactive) in test [2] and > 46 µM (inactive) in [7]. The call in test [3], in test [6], in [8] and in [11] was inactive. In addition, the Potency result in [4] and in test [9] was “inactive” throughout. Besides, the activity change, negative = inhibition was -14.6% (inactive) in [5] and 4.72% (inactive) in test [10]. The max response is 11% in [10] (setting [15]), 17.7% in test [10] (setting [16]) and 27.2% (inactive) in test [12].
Turning to `c1ccc(N2CCC3(CCNCC3)CC2)nc1`, the Potency in test [2] was > 11.4 µM (inactive); in test [7] it was > 46 µM (inactive); in [14] it was 1.26 µM (active). Also, the compound was called inactive in test [3], in test [6], in test [8] and in [11]. Further, the Potency result in [4], in test [13] and in test [9] was “inactive” each time. Besides, the activity change, negative = inhibition in test [10] was 6.81% (inactive). For the same compound, the max response amounted to 19.9% in [10] (setting [15]) and 29.9% in [10] (setting [16]).
